This is a sample that favours compounds with a hit; in the whole collection about 5.4% have one here.
Calb FLC: affects C. albicans growth with fluconazole. AID 1979. C. albicans CaCi-2 (fluconazole-resistant clinical isolate) + fluconazole, Alamar Blue growth, 48 h. 300,000 tested, 0.57% active. growth inhibition, % (concentration not given with the values);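 active = growth inhibition above about 58% in most replicates, limit read from the data, passing the limit was not always enough; inconclusive = exactly half the replicates above a set limit; inactive = most replicates below a set limit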;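 note: all wells also contain fluconazole at 8 µg/ml as a sub-toxic cotreatment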
Mdm2-MdmX inh: inhibitors of human Mdm2/MdmX interaction; SaOS-2 split-luciferase Mdm2/MdmX complementation, luminescence; inhibition, % at 8 µM; 330,000 tested, 3% active; AID 485346;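 active = inhibition of at least 50% at 8 µM in the primary screen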
Target sequence (O15151 whole entry, looked up): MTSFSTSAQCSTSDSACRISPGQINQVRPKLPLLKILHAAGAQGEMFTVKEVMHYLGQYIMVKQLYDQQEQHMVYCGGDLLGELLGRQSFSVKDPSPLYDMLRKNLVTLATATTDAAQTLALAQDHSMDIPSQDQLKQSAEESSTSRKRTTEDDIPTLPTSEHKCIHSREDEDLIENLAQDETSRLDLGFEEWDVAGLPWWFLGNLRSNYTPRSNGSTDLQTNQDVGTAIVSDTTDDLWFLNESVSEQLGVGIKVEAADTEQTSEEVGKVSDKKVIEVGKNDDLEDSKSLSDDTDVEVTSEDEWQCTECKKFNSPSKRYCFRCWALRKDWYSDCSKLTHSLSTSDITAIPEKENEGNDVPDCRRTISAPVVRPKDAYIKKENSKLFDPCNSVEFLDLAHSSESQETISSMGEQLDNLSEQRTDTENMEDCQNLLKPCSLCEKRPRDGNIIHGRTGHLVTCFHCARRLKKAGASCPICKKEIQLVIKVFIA
Target sequence (Q00987 whole entry, looked up): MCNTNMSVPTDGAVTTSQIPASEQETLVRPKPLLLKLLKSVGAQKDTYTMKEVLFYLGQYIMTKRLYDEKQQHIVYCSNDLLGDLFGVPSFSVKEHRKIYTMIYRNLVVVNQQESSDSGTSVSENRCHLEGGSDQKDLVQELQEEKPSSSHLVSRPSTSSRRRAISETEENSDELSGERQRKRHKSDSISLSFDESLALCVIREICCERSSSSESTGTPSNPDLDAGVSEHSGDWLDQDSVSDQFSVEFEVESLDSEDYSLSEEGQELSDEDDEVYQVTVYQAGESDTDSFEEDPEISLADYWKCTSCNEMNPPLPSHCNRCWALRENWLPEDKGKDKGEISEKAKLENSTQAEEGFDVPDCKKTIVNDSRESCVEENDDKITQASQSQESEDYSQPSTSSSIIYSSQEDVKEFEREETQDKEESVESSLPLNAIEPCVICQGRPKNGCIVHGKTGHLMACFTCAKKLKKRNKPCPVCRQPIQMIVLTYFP
CSC inhib: cancer stem cell inhibition | cancer stem cell-like cells viability, luminescence | inhibition, % at 7.5 µM | 300,000 tested, 1.1% active; in the data active = inhibition above about 75%; inconclusive = no clear call, values can overlap the other calls; tested in HMLE shEcad cells
Beta cell apopt: beta cell apoptosis inhibition; AID 435005; protection from apoptosis, % (no concentration beside the values); 300,000 tested, 0.8% active; INS-1E cytokine-induced death, ATP luminescence, 48 h; percent of positive-control rescue, neutral wells zero;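 active = Every replicate reaches about 75%, or at least half do and their mean reaches it too, limit read from the data; inconclusive = At least half of replicates reach the limit but their mean does not; inactive = Under half of replicates reach the limit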;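 note: higher means more ATP so stronger rescue from cytokine killing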
SKKanGAS inh: blocks kanamycin growth of S. pyogenes SKKanGAS strain; BacTiter-Glo, 6 h; 300,000 tested, 1.3% active; inhibition, % at 7.5 µM;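 active = mean replicate score, as percent of positive control median, at least 50; inconclusive = mean below 50 but one replicate at or above 50; inactive = mean and every replicate below 50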;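 note: strain carries kanamycin resistance gene driven by streptokinase promoter and grows in 40 µg/ml kanamycin; loss of luminescence reflects streptokinase promoter inhibition or plain growth inhibition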
MPTP inh: inhibitors of mitochondrial permeability transition pore. 360,000 tested, 1.4% active. isolated mouse mitochondria, Ca2+ swelling absorbance, 30 min. AID 602449. inhibition, % at 10 µM;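 active = inhibition of 50% or more, scaled per plate between neutral and stimulator controls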
Numbers stand for hits; – = inactive; ? = inconclusive; · = not tested or not shown.

SMILES	Calb FLC	Mdm2-MdmX inh	CSC inhib	Beta cell apopt	SKKanGAS inh	MPTP inh
CCCCC(=O)Nc1ncc([N+](=O)[O-])s1	83	–	–	–	–	–
CCCC(=O)NC(=S)Nc1cccc2c(O)cccc12	–	–	–	–	–	–
O=C(NC(c1ccccc1)c1ccsc1)C1CCN(Cc2ccc(Cl)c(Cl)c2)CC1 (configuration not stated)	·	·	·	·	·	–
NC(=O)c1cc(S(=O)(=O)N2CCCCC2)cs1	–	–	–	–	–	–
Cc1ccc(S(=O)(=O)N2CCC(C(=O)C3C(=O)CCCC3=O)CC2)cc1	–	–	–	–	–	–
CCCCn1c(SCC(N)=O)nnc1-c1cc(OC)c(OC)c(OC)c1	–	–	·	·	–	·
CC(C)C[C@H](NC(=O)N1CC(=O)Nc2ccccc21)C(=O)N[C@H](C(=O)O)c1ccccc1	–	·	–	–	62.5	–
Cc1cc(C(=O)N/N=C/c2cc(Cl)cc([N+](=O)[O-])c2O)c2ccccc2n1	79.2	–	–	–	114.4	–
COc1ccc(C(=O)OCC(=O)NC23CC4CC(CC(C4)C2)C3)c(O)c1	·	·	·	·	·	–
CNc1ccc(OC)cc1-n1cnc(-c2ccc([N+](=O)[O-])cc2)c1	101	–	–	·	–	–
Cc1ccc(N2C(=O)N3[C@H](c4ccc(Cl)cc4)[C@@H]4C(=O)N(C5CCCCC5)C(=O)[C@@H]4[C@]3(Cc3ccccc3)C2=O)cc1	–	–	–	–	–	–
CCN(CC)CCNC(=O)c1ccc(NC(=O)/C=C/c2cc(OC)c(OC)c(OC)c2)cc1	66	–	·	–	–	–
COC(=O)c1cc2c(cc1Cl)SC(=NCCCN1CCOCC1)NS2(=O)=O	–	–	–	–	–	–
CCCc1ccc(Oc2c(-c3ccc(O)c(C)c3O)n[nH]c2C)cc1	–	–	100	–	95	–
CCC1(c2ccc(Cl)cc2)NC(=S)N(c2ccccc2)N1 (configuration not stated)	117	–	–	–	–	–
C(=N\Nc1nc(Nc2ccccc2)nc(N2CCCCC2)n1)/c1ccco1	–	–	–	–	81	·
COc1ccc(C(=O)Nc2nnc(-c3ccccc3)o2)cc1OC	–	–	–	–	49.8	–
Cc1c(Cl)ccc2c(C(=O)Nc3cc(C(C)(C)C)on3)cc(-c3ccccn3)nc12	–	–	–	·	62	–
CCOc1ccc(C(=O)/C=C/c2cn(CN3CCN(C)CC3)c3ccccc23)cc1	·	–	99.9	–	·	–
COc1cccc2nc3cc(C)c(C)cc3nc12	–	–	–	–	54	–
CNC(=O)NC(=O)C(C)OC(=O)CCCSc1nc2ccccc2s1 (configuration not stated)	–	–	–	–	–	–
O=C(CSc1nnc(SCc2ccccc2)s1)N/N=C/C=C/c1ccco1	–	–	–	–	–	–
Cc1cc(C(=O)COC(=O)Cc2n[nH]c(=O)c3ccccc23)c(C)n1-c1ccc2c(c1)OCO2	–	–	–	–	–	–
Cc1ccc(C)c(NCCC#N)c1	–	–	–	–	–	–
Nc1nnc(SCC(=O)NC2CCCCC2)s1	–	–	–	–	–	–
SMILES	Calb FLC	Mdm2-MdmX inh	CSC inhib	Beta cell apopt	SKKanGAS inh	MPTP inh
CCOc1ccc(NC(=S)N2c3ccccc3CC2C)cc1 (configuration not stated)	–	–	–	–	–	–
CCOc1ccc(/C=C/C2=CC(C)(C)NC(=S)N2)cc1	110	–	·	–	–	–
CC(NC(=O)C1CCC(C(=O)NC(C)c2ccccc2)CC1)c1ccccc1 (configuration not stated)	–	–	110	238	–	–
CNC(CC(C)C)C(=O)NC1C(=O)NC(CC(N)=O)C(=O)NC2C(=O)NC3C(=O)NC(C(=O)NC(C(=O)O)c4cc(O)cc(O)c4-c4cc3ccc4O)C(O)c3ccc(c(Cl)c3)Oc3cc2cc(c3OC2OC(CO)C(O)C(O)C2OC2CC(C)(N)C(O)C(C)O2)Oc2ccc(cc2Cl)C1O (configuration not stated)	–	·	–	·	101.8	–
Cc1cc2nc(C(C)(C)C)c(Cc3cccc(Cl)c3)n2c(C)c1Br	·	·	·	·	·	–
CN(C)CCCn1c(NC(=O)C2CCCCC2)nc2ccccc21	–	–	–	–	–	–
Cc1ccc(/C=N/Nc2cc(C)nc(NCc3ccccc3)n2)cc1	–	–	97.4	–	–	–
O=C(O)COc1cnc2ccccc2n1	–	–	–	–	–	–
CN(C)C(=O)/C(C#N)=C\c1cc(Br)c(Sc2ccc(Cl)cc2)o1	·	·	103	–	·	–
Cc1nn(-c2ccc([N+](=O)[O-])cc2)c2c1C(c1ccc(OC(F)F)cc1)N1C(=N2)C(=O)Nc2ccccc21 (configuration not stated)	87	–	–	–	–	–
Fc1cccc2sc(Nc3nc4cc5c(cc4s3)OCO5)nc12	–	–	–	–	53	–
COC(=O)c1ccc(N2CCC(c3cc(-c4ccc(OC)cc4)n[nH]3)CC2)c([N+](=O)[O-])c1	?	–	–	–	90.3	–
COc1ccccc1NC(=O)N(C)C[C@@H]1OCc2cn(nn2)CCCC(=O)N([C@@H](C)CO)C[C@H]1C	·	·	·	·	·	–
O=C1c2cccc3c([N+](=O)[O-])ccc(c23)C(=O)N1O	–	–	–	–	79	–
Cc1cc(NC(=O)c2ccccc2)nc2c1c(=O)oc1ccccc12	–	–	–	–	–	–
Cc1sc2ncnc(SCC(=O)N3CCCC(C(F)(F)F)C3)c2c1C (configuration not stated)	–	–	–	·	55.0	–
COc1ccccc1Nc1nc(N(C)c2ccccc2)nc(N)c1[N+](=O)[O-]	–	–	–	–	–	–
COC(=O)c1cc(-c2cccc([N+](=O)[O-])c2)c2c(=O)[nH]c(=O)n(C)c2n1	–	–	–	–	–	–
CC(C)Cc1ccc(CN2CCCC(NC(=O)CCN3CCCO3)C2)cc1 (configuration not stated)	88	–	–	–	–	–
CCCCCCCn1c2c(c(=N)c3c1CCC3)CCCC2	94	·	·	·	–	–
COc1cc(OC)cc(C(=O)Nc2nc(CC(=O)NCc3ccccc3OC)cs2)c1	–	–	·	–	62	–
O=C(CSc1ncnc2nc[nH]c12)c1ccc(Cl)cc1	–	–	102	–	–	–
CCOC(=O)C1CCCCN1Cc1ccccc1C(F)(F)F (configuration not stated)	–	–	–	–	–	–
COc1ccc(-n2sc3c(c2=S)-c2cc(OC)ccc2NC3(C)C)cc1	–	–	129	–	–	–
COc1ccc(-c2nc(C(=O)NCC3CCCO3)cc3c2[nH]c2ccccc23)cc1 (configuration not stated)	–	–	–	·	–	–
CCOP(=O)(OCC)c1nc(-c2cccc3ccccc23)oc1NCc1ccc(OC)cc1	–	–	–	–	57	–
COc1ccc(CNC(=O)Cc2csc(NC(=O)Nc3ccccc3OC)n2)cc1	–	–	·	–	55	–
O=C(c1cc(COc2ccc(F)cc2Cl)on1)N1CCCC(c2ccccc2)C1 (configuration not stated)	?	–	–	–	–	–
N#CC(C#N)=C1C=CC=CN1/C(=C\c1ccco1)C(=O)c1ccc(Cl)cc1	·	·	–	–	·	–

Compound activity as filed in PubChem BioAssay.
